Experimental data from PubChem BioAssay AID598 (SRMLSC, 2007).
Hit rate of the full screen: of about 85,000 compounds, about 5,100 (6%) were called active.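 The calls were made as follows: active = viability at or below 40%; inactive = viability above 40%.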 Only a selection was taken, and actives are over-represented in it overall.

Assay: proliferation blockers of H69AR lung cancer cells, primary screen, cell-based, human, 86K library (AID 598);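 also: multidrug resistant small cell line overexpressing MRP-1 efflux transporter; 100% = mean luminescence of untreated control wells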
Details: H69AR lung tumor viability, ATP luminescence, 72 h; at 10 µM; hits give low values
With COc1ccc(-c2nnc(SCC(=O)c3ccc4c(c3)OCCO4)o2)cc1 the viability was 102% (inactive). With O=C(CC(O)(C(F)(F)F)C(F)(F)F)Nc1ccc(Cl)c(Cl)c1 the viability was 1.49% (active). In the case of Cc1ccc(S(=O)(=O)C2(S(=O)(=O)c3ccc(C)cc3)CCCC2)cc1, the viability is reported as 18.3% (active). For COc1ccc(NC(=O)CCN2CCCC2)c(OC)c1, the viability was 94.6% (inactive). For Brc1ccc(-c2nnc(-c3ccccc3)o2)o1, the viability was 90% (inactive). For CCOc1ncccc1C(=O)OCc1cn2cc(Cl)ccc2n1, the viability was 35.2% (active). With COc1ccccc1N=C(C)C1=C(O)COC1=O the viability was 92.4% (inactive). For O=C1C=C(c2ccc(Cl)cc2)C(=O)N1Nc1ccccc1, the viability was 1.17% (active). For C=C1c2cc(CC)ccc2NC(=O)N1c1ccc(C)cc1, the viability was 91.4% (inactive). With O=c1c2ccccc2nc(N/N=C/c2ccccc2)n1O the viability was 46.3% (inactive). With CCOC(=O)N1CCN(C(=O)COc2ccc(Br)cc2)CC1 the viability was 104% (inactive). With C=CCn1c(SCc2c(C(=O)OC)sc(N)c2C(=O)OC)nnc1-c1ccc(Cl)cc1 the viability was 45.2% (inactive). For O=C(Nc1cccc(NC(=O)c2ccco2)c1)c1cnccn1, the viability was 87.2% (inactive). With COc1ccc(C(=O)Nc2ccc(S(=O)(=O)NC(C)C)cc2)cc1 the viability was 97.9% (inactive). For CC(C)OC(=O)CN1C(=O)C(=O)c2ccccc21, the viability was 13.1% (active). For CNC(=O)c1nnc(Cc2ccc(Cl)cc2)o1, the viability was 97.8% (inactive). With Cc1cccc(NC(=O)Nc2cccc(Oc3c(F)c(F)c(F)c(F)c3F)c2)c1 the viability was 8.13% (active). For CC(C)(C)C(=O)c1cnc(Nc2ccccc2)s1, the viability was 55% (inactive). In the case of Cc1ccc(NC(=O)N2CCC(O)(c3cccnc3)CC2)cc1, the viability is reported as 78.4% (inactive). For COC(=O)c1ccc(CSc2ccc3nnc(-c4ccccc4)n3n2)o1, the viability was 71.6% (inactive). With CCC/C(O)=C1\C(=O)CC(C)(C)CC1=Nc1ccccc1OC the viability was 28.2% (active). For COc1ccc(C)cc1S(=O)(=O)NCCc1ccccc1, the viability was 96% (inactive). In the case of Clc1ccc(COn2c(-c3ccc(Cl)cc3Cl)nc3ncccc32)cc1, the viability is reported as 56.5% (inactive). With CCc1ccc(CNC(=O)CCc2nc(-c3cccs3)no2)cc1 the viability was 98.2% (inactive). In the case of CCN(CC)C(=O)CSc1nc2ccccc2o1, the viability is reported as 91.7% (inactive). With CN1CCN(CCCNC(=O)c2cc3c(=O)oc4ccccc4c3s2)CC1 the viability was 87.3% (inactive). For Oc1ccc(-c2onc3ccc(Cl)cc23)cc1, the viability was 98.2% (inactive). With O=c1[nH][nH]c(C(F)(F)F)c1C=NCc1ccccc1Cl the viability was 81.2% (inactive). In the case of CCc1nnc(NC(=O)CSc2nc3ccccc3c(=O)n2CCCOC)s1, the viability is reported as 64.5% (inactive). With Cc1cc(NC(=O)Cn2nc(C(F)(F)F)c3c2CCCC3)no1 the viability was 35.8% (active). For NC(=O)C1(N2CCCCC2)CCN(C2CC(=O)N(Cc3ccc(N4CCCC4=O)cc3)C2=O)CC1 (stereo unspecified), the viability was 100% (inactive). With Cn1c(SCC(=O)C(C)(C)C)nnc1-c1ccccn1 the viability was 98.3% (inactive). With Cc1nn(C(C)CC(=O)O)c(C)c1C (stereo unspecified) the viability was 98.2% (inactive). For COc1cccc2sc(Nc3nc(C)c(C(C)=O)s3)nc12, the viability was 32.5% (active). With CCCCNC(=O)CCNC(=O)c1ccc(C(C)(C)C)cc1 the viability was 102% (inactive). With Cc1ccc2cc(C#N)c(SCC(=O)NCC3CCCO3)nc2c1C (stereo unspecified) the viability was 91.2% (inactive). In the case of O=C(Nc1nnc(C2CC2)s1)c1ccccn1, the viability is reported as 81% (inactive). In the case of N=c1c2c(-c3ccccc3)c(-c3ccccc3)n(Cc3ccccc3)c2ncn1CCCO, the viability is reported as 0.82% (active). In the case of CCCCc1nnc(NC(=O)CSc2nc(C)cc(=O)[nH]2)s1, the viability is reported as 92.2% (inactive). With Cc1cccc(OCCCC(=O)Nc2ccc(S(=O)(=O)N3CCCC3)cc2)c1 the viability was 89.2% (inactive). With CCOC(=O)Cc1csc(NC(=O)CSc2nnc(-c3cccnc3)n2Cc2ccco2)n1 the viability was 100% (inactive). In the case of O=C1c2ccccc2C(=O)N1CCCc1nc(-c2ccccc2)no1, the viability is reported as 95.5% (inactive). With O=C(Nc1ccc2c(c1)CCC2)c1cccc(S(=O)(=O)N2CCN(c3ccc(F)cc3)CC2)c1 the viability was 79.3% (inactive). In the case of Cc1cc(C(=O)Nc2c(C)n(C)n(-c3ccccc3)c2=O)cs1, the viability is reported as 110% (inactive). For Cc1cccc(N2C(=O)c3cccnc3C2=O)c1, the viability was 92.3% (inactive). For Cn1c(=O)c2c(ncn2CC(COCc2ccccc2Cl)OCc2ccccc2Cl)n(C)c1=O (stereo unspecified), the viability was 77.7% (inactive). For CCCc1[nH]nc2c1C(c1ccc(OC)c(Cn3nc(C)c(Br)c3C)c1)C(C#N)=C(N)O2 (stereo unspecified), the viability was 87.4% (inactive). With CCC(CC)C(=O)N1CC(=O)Nc2ccc(Br)cc2C1c1ccccc1 (stereo unspecified) the viability was 87% (inactive). With CCC1(C)Cc2c(sc3[nH]c(=S)n(Cc4ccccc4)c(=O)c23)CO1 (stereo unspecified) the viability was 25% (active). In the case of COc1ccc(-c2c3c(=O)n(C)c(=O)n(C)c3cn2-c2cccc(OC)c2)cc1, the viability is reported as 71.5% (inactive). For CCOC(=O)C1CCN(C(=O)Nc2ccc(Cl)cc2)CC1, the viability was 101% (inactive). In the case of CCCn1c(C(O)c2cc(OC)ccc2OC)nc2ccccc21 (stereo unspecified), the viability is reported as 95.3% (inactive). For Cc1ccc(C2CC(=O)NC(SCC(=O)OCc3ccccc3)=C2C#N)o1 (stereo unspecified), the viability was 24.4% (active). In the case of COc1ccc(-n2ncc3c(N4CCc5ccccc54)ncnc32)cc1, the viability is reported as 43.4% (inactive). In the case of Cc1ccc(NS(=O)(=O)c2c(C)[nH]c(=O)[nH]c2=O)cc1C, the viability is reported as 112% (inactive). For CCOCN(C(=O)Cn1c(C(C)O)nc2ccccc21)c1c(C)cccc1CC (stereo unspecified), the viability was 62.8% (inactive). With Cc1ccc(CN(C(=O)c2sc3ccccc3c2Cl)C2CCS(=O)(=O)C2)cc1 (stereo unspecified) the viability was 18.5% (active). With OC(C#CCN1CCOCC1)(c1ccccc1)C1CCCCC1 (stereo unspecified) the viability was 79.2% (inactive). In the case of CCN(CC)Cc1cc(C(C)=O)ccc1O, the viability is reported as 98.5% (inactive). With CC1=CC(C)(C)Nc2ccc(OC(=O)CN3C(=O)C4CCCCC4C3=O)cc21 (stereo unspecified) the viability was 0.5% (active). In the case of Cn1c(SCC(=O)N2CCCc3ccccc32)nc2ccccc2c1=O, the viability is reported as 62.9% (inactive). In the case of CCn1c(C)nc2cc(C(=O)NNS(=O)(=O)c3ccc(C)cc3C)ccc21, the viability is reported as 95.5% (inactive). With CC(C)Cn1c(CN(Cc2ccccc2)Cc2ccccc2)nc2c1c(=O)n(C)c(=O)n2C the viability was 61.6% (inactive). With Cc1ccccc1CSCCNC(=O)c1ccc(Cl)c(S(=O)(=O)N2CCOCC2)c1 the viability was 24.7% (active). In the case of COc1ccc(C(=O)n2nc(-c3ccc(Cl)cc3)nc2N)cc1OC, the viability is reported as 83.9% (inactive). With COCCn1c(C)cc(C2=NNC(=Nc3ccc(F)cc3)SC2)c1C the viability was 88.2% (inactive). In the case of CCC(=O)Nc1ccc(S(=O)(=O)NCC2CCCO2)cc1 (stereo unspecified), the viability is reported as 90.7% (inactive). For Cc1ccc(OCc2nnc(NC(=O)OCC(C)C)s2)cc1, the viability was 102% (inactive). For O=C(Nc1cc(-c2nn(CC(=O)N3CCCCC3)c(=O)c3ccccc23)ccc1N1CCOCC1)c1ccc(Cl)cc1, the viability was 93.1% (inactive). With Cc1nc(-c2ccc(NC(=O)c3cccs3)cc2)cs1 the viability was 70.7% (inactive). With CCOc1ccc(N=C2NC(=O)S/C2=C\c2ccc(O)cc2)cc1 the viability was 47.5% (inactive). For O=C1CCCc2nn(-c3ccccc3)nc21, the viability was 87.6% (inactive). With COc1ccc(C2C(C(C)=O)=C(O)C(=O)N2Cc2cccnc2)cc1 (stereo unspecified) the viability was 99.2% (inactive). With O=C(NCCN1CCN(Cc2ccccc2)CC1)c1cc2c(=O)[nH]c3ccccc3c2s1 the viability was 1.91% (active). With Cc1ccc(C(C(=O)NC2CCCCC2)N(C(=O)c2csnn2)C2CC2)o1 (stereo unspecified) the viability was 95.7% (inactive). In the case of COc1cccc(N(CC(=O)NCCSc2ccccn2)S(C)(=O)=O)c1, the viability is reported as 95.5% (inactive). For Nc1nonc1-c1nc2ccccc2n1CCC(=O)O, the viability was 109% (inactive). In the case of OC(CN=c1sc2ccccc2n1CC(O)COc1ccccc1)COc1ccccc1 (stereo unspecified), the viability is reported as 23.3% (active). With CCOC(=O)N1CCC(Nc2c(NCCCN3CCN(CC)CC3)c(=O)c2=O)CC1 the viability was 112% (inactive). In the case of N#Cc1ccc(CSc2nnc(-c3ccccn3)n2-c2ccc(Cl)cc2)cc1, the viability is reported as 62% (inactive). In the case of O=C(CN1CCN(S(=O)(=O)/C=C/c2ccccc2)CC1)NC(=O)NCc1ccco1, the viability is reported as 93.8% (inactive). With Cc1c(Br)cc(C(=O)N2CCCCCC2)c(C)c1C the viability was 85.9% (inactive). For COc1cc(S(=O)(=O)N(Cc2cccs2)C2CC2)ccc1-n1cnnn1, the viability was 68% (inactive). In the case of CC(C)(C)c1cc(=O)n2c(nc3ccccc32)[nH]1, the viability is reported as 75.5% (inactive). In the case of Cc1ccc2c(Cl)c(C(=O)NCCCn3ccnc3)sc2c1, the viability is reported as 88.9% (inactive). For Cc1c(C=O)c2ccccn2c1C(=O)c1ccncc1, the viability was 87.6% (inactive). For Cc1cccc(C(=O)N2CCCN(C(=O)c3cccc(C)c3)CC2)c1, the viability was 94.6% (inactive). For CN(C)c1ccc(CNC2C3CC4CC(C3)CC2C4)cc1 (stereo unspecified), the viability was 99.4% (inactive). With CCOC(=O)CN(Cc1ccc(OC)c(OC)c1)S(=O)(=O)c1ccc(OC)cc1 the viability was 87.8% (inactive). With CCn1c(Cc2cccs2)nnc1SCC(=O)c1ccc(C)cc1 the viability was 84.1% (inactive). In the case of COc1c(F)c(F)c(C(=O)O)c(Nc2ccccc2C)c1F, the viability is reported as 98.5% (inactive). For Cc1ccccc1-c1nnc(SCC(=O)NCc2ccc3c(c2)OCO3)n1C, the viability was 91.1% (inactive). For Cc1ccc(SCC(=O)c2cc(C)c(OC(=S)N(C)C)c(C)c2)cc1, the viability was 64.6% (inactive). For O=C(COC(=O)C12CC3CC(CC(C3)C1)C2)NCc1ccco1, the viability was 83.8% (inactive). For CCCCN(CC)CCNC(=O)c1[nH]c(C)c(C(C)=O)c1C, the viability was 101% (inactive). For CCS(=O)(=O)c1ccc2oc(SCC(=O)N3c4ccccc4CC3C)nc2c1 (stereo unspecified), the viability was 63.3% (inactive).
